Source: PubChem BioAssay (National Center for Advancing Translational Sciences (NCATS))
BAZ2B inh: inhibitors of human BAZ2B bromodomain; AlphaScreen BAZ2B-H3K14Ac peptide displacement; Potency, µM (doses to about 114 µM), for inactives: at the highest dose activity change, negative = inhibition, actives largely listed as inhibitors; 360,000 compounds, 4.4% hits; AID 504333; further: on the % scale 0 is the no-effect control and ±100 the full control effect; nearly all actives have a fitted effect of over 60% in size
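Multi-concentration screen (max 110 uM) measuring displacement of acetylated histone H3 peptide from BAZ2B by AlphaScreen, using 50 nM protein, 50 nM peptide and 10 ug/mL streptavidin donor plus Ni-chelate acceptor beads.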
L3MBTL1 inh: inhibitors of human L3MBTL1; Q9Y468; AlphaScreen L3MBTL1–H3K9me1 peptide binding; Potency, µM (top dose mostly 57.1 µM), for inactives: at the top dose activity, negative = inhibition, hits mostly inhibitors; 230,000 compounds, 0.66% hits; AID 485360; further: on the % scale 0 is the no-effect control and ±100 the full control effect; nearly all actives have a fitted effect of over 60% in size
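L3MBTL1 50 nM + b-AHA-H3(1-15)K9me1 75 nM, 30 min RT; compound added, 30 min RT; streptavidin donor/Ni-chelate acceptor beads 10 ug/mL each final, 30 min RT dark; AlphaScreen read.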
G9a inh: inhibitors of human histone lysine methyltransferase G9a | AID 504332 | Potency, µM (titrated, usually from 102 µM), for inactives: top-dose activity, negative = inhibition, actives largely listed as inhibitors | G9a H3K9 monomethylation, AlphaScreen, 2 h | Q96KQ7 | 350,000 compounds, 8.8% hits; further: on the % scale 0 is the no-effect control and ±100 the full control effect; nearly all actives have a fitted effect of over 75% in size
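AlphaScreen detection with an anti-monomethyl H3K9 antibody quantified product after a 2 h room-temperature reaction containing 500 nM biotinylated H3K9 peptide, 20 µM SAM and 20 nM enzyme, which had been preincubated 15 min with compound.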
JMJD2A Tudor inh: inhibitors of human JMJD2A Tudor domain. O75164. AlphaScreen JMJD2A-Tudor / H3K4me3 peptide binding. Potency, µM (doses to about 114 µM), for the others: at the highest dose activity change, negative = inhibition, most hits filed as inhibitors. 390,000 compounds, 4.4% hits. AID 504339; further: on the % scale 0 is the no-effect control and ±100 the full control effect; nearly all actives have a fitted effect of over 50% in size
HP1b chromo inh: inhibitors of HP1-beta chromodomain binding to methylated histone tails; P83916; AlphaScreen HP1-beta / biotin-H3K9me3 peptide binding; Potency, µM (top dose mostly 114 µM), for inactives: at the top dose activity change, negative = inhibition, usual class: inhibitors; 390,000 compounds, 0.56% hits; AID 540317; further: nearly all actives have a fitted effect of over 70% in size
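HP1-beta protein (50 nM final) preincubated 30 min at room temperature with biotinylated H3(1-18)K9me3 peptide (50 nM) in PBS pH 7.4, 0.01% Tween-20, then compound added for 30 min. AlphaScreen streptavidin donor/nickel chelate acceptor beads (10 ug/mL final), 30 min dark, luminescence read.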
* = called active by the depositor; [ ] = another dose, or the depositor's remark. Most compounds without a hit are left out; they make up all but 11% or so of the library. The call rests on the fitted dose curve; in most records, active means well fitted inhibition curve with a large enough effect; inconclusive means small, poorly fitted or top-dose-only effect; inactive means no such curve, though single readings can be large or run the other way. Potency means the concentration at half of the fitted maximal effect.

CC1(C)CC(N2CCN(Cc3ccccc3)CC2)=CC(=[N+]2CCCCC2)C1 was read as BAZ2B inh -20.0%, G9a inh inconclusive, JMJD2A Tudor inh 17.8µM* and HP1b chromo inh 70.8µM*.
Screening O=C(CN1CCCCCC1)Nc1ccccc1F returned BAZ2B inh 56.2µM*, L3MBTL1 inh 3.5%, G9a inh 8.91µM*, JMJD2A Tudor inh 2.24µM* and HP1b chromo inh inconclusive.
Screening COc1ccc2c(c1)c(/C=N/Nc1ccc(C(=O)O)cc1)c(C)n2C returned BAZ2B inh inconclusive, G9a inh 8.91µM*, JMJD2A Tudor inh inconclusive and HP1b chromo inh -3.5%[57 µM].
Screening COC(=O)c1cc(=O)n(CCc2ccccc2)c(=Nc2ccc(F)cc2)s1 returned BAZ2B inh -38.0%, L3MBTL1 inh -9.1%, G9a inh 7.08µM*, JMJD2A Tudor inh inconclusive and HP1b chromo inh -8.1%.
`CCc1nc(Nc2ccc(F)cc2)c2oc3ccccc3c2n1` gave BAZ2B inh 0.3%, G9a inh 44.7µM*, JMJD2A Tudor inh 0.7% and HP1b chromo inh 42.7%.
For CC(C(=O)Nc1ccccc1)n1nnc2sc3c(c2c1=O)CCCC3 (stereo unspecified) the results were BAZ2B inh -15.7%, G9a inh 15.8µM*, JMJD2A Tudor inh -30.5% and HP1b chromo inh 2.3%.
`O=C(Nc1ccc(C(=O)N2CCOCC2)cc1)c1ccccc1` gave JMJD2A Tudor inh -1.4% and HP1b chromo inh 61.9%.
For CC1CCCCN1C(=O)CSc1nnc(-c2ccco2)n1CC1CCCO1 (stereo unspecified) the results were BAZ2B inh 1.7%, L3MBTL1 inh -3.1%, G9a inh 14.1µM*, JMJD2A Tudor inh 0.0% and HP1b chromo inh 31.8%.
Screening COc1ccc(-c2csc(Nc3cccnc3)n2)cc1OC returned BAZ2B inh -5.6%, L3MBTL1 inh -1.7%, G9a inh 50.1µM*, JMJD2A Tudor inh -16.0%[57.1 µM] and HP1b chromo inh 60.2%.
For CCCCn1c(=O)[nH]c(=O)c2c1nc(CN1C(=O)c3ccccc3S1(=O)=O)n2CCC the results were BAZ2B inh 4.0%, L3MBTL1 inh inconclusive, G9a inh 7.1%, JMJD2A Tudor inh 1.7% and HP1b chromo inh 28.8%.
`O=c1cc(CO)oc(CN2CCN(c3ccccc3)CC2)c1O` gave BAZ2B inh -31.0%, L3MBTL1 inh -2.2%, G9a inh 22.4µM*, JMJD2A Tudor inh 50.1µM* and HP1b chromo inh -6.2%.
`C=C1C(=O)OC2CC1C(OC(C)=O)CC(C)=CCCC(C)=CCC[C@@]2(C)O` (stereo partly specified) gave G9a inh -2.5%[2.33 µM].
For CC(=NNC(=S)Nc1cccc(C)c1)c1ccccn1 the results were JMJD2A Tudor inh 50.1µM* and HP1b chromo inh inconclusive.
For Cc1ccc(NC(=O)CN2C(=O)/C(=C3\SC(=S)N(C4CCS(=O)(=O)C4)C3=O)c3ccccc32)cc1 (stereo unspecified) the results were BAZ2B inh 5.1%, L3MBTL1 inh -0.1%, G9a inh 50.1µM*, JMJD2A Tudor inh -13.0% and HP1b chromo inh -2.7%.
Screening COC(=O)c1ccccc1NC(=O)c1nc(-c2ccc(Cl)cc2)n2c1CCCCC2 returned BAZ2B inh -5.4%, G9a inh -39.0%[59 µM], JMJD2A Tudor inh -26.1% and HP1b chromo inh 30.7%.
`Cc1ccc(NC(=O)/C=C\C(=O)O)c([N+](=O)[O-])c1` gave BAZ2B inh 9.7%, L3MBTL1 inh 17.7%, G9a inh 39.8µM*, JMJD2A Tudor inh -2.1% and HP1b chromo inh 37.6%.
Screening Cc1ccc(C)c(N2CCN(C(=S)Nc3ccc4nc(N5CCN(C)CC5)cc(C)c4c3)CC2)c1 returned BAZ2B inh -18.4%, G9a inh 39.8µM*, JMJD2A Tudor inh -21.1% and HP1b chromo inh 37.8%.
Screening CC(C)c1cccc(C(C)C)c1NC(=O)CNCC(O)c1ccccc1 (stereo unspecified) returned BAZ2B inh 50.1µM*, G9a inh 9.6%, JMJD2A Tudor inh 56.2µM* and HP1b chromo inh -32.3%.
COc1cccc(CN2CCNC(=O)C2CC(=O)NCCn2nc(C)cc2C)c1OC (stereo unspecified) was read as BAZ2B inh -5.9%, L3MBTL1 inh 9.5%, G9a inh inconclusive, JMJD2A Tudor inh 4.5% and HP1b chromo inh 38.1%.
COc1ccc(/C=N\Nc2ccccc2[N+](=O)[O-])c(C(=O)O)c1OC was read as BAZ2B inh inconclusive, L3MBTL1 inh inconclusive, JMJD2A Tudor inh 0.0%[11.4 µM] and HP1b chromo inh 1.0%.
CN(C(=O)CSc1nnc(COc2ccccc2)o1)c1ccccc1 was read as BAZ2B inh 79.4µM*, G9a inh -23.5%[59 µM], JMJD2A Tudor inh -25.2% and HP1b chromo inh 30.9%.
Screening Cc1ccc(OCCOCCNC(C)(C)C)c([N+](=O)[O-])c1 returned BAZ2B inh 79.4µM*, L3MBTL1 inh 5.9%, G9a inh 14.1µM*, JMJD2A Tudor inh 8.91µM* and HP1b chromo inh -9.7%.
For O=C(Nc1ccccc1C(=O)O)c1ccc(Br)o1 the results were BAZ2B inh -2.2%, L3MBTL1 inh 1.6%, G9a inh inconclusive, JMJD2A Tudor inh -13.7% and HP1b chromo inh 21.1%.
Screening O=C(CN1CCCCC1)Nc1cc(S(=O)(=O)N2CCOCC2)ccc1N1CCCC1 returned BAZ2B inh 7.3%, L3MBTL1 inh -8.2%, G9a inh 14.3%[59 µM], JMJD2A Tudor inh -18.7% and HP1b chromo inh 21.1%.
Screening CCC(=O)Nc1cc(-c2cccc(C)c2)nn1-c1ccccc1 returned BAZ2B inh 10.8%, G9a inh 18.0%[59 µM], JMJD2A Tudor inh -4.9% and HP1b chromo inh 15.0%[57 µM].
For Cn1cnc2cc(NCc3cccs3)ccc21 the results were BAZ2B inh -30.2%, G9a inh inconclusive, JMJD2A Tudor inh -34.1% and HP1b chromo inh 0.9%.
COCCn1c(SCC(=O)Nc2cccnc2Cl)nc2cc(Cl)ccc2c1=O was read as BAZ2B inh 5.9%, L3MBTL1 inh -5.9%, G9a inh -27.7%[2.33 µM], JMJD2A Tudor inh -5.7% and HP1b chromo inh 24.4%.
For Cc1ccc(-n2ncc3c(N4CCC(C)CC4)ncnc32)cc1C the results were BAZ2B inh 50.0%, G9a inh 23.1%[59 µM], JMJD2A Tudor inh 26.3% and HP1b chromo inh 80.2%.
O=C(CCCN1C(=O)/C(=C/c2cccs2)SC1=S)NNC(=O)c1ccc(F)cc1 was read as BAZ2B inh -0.9%, L3MBTL1 inh 4.2%, G9a inh -7.9%[59 µM], JMJD2A Tudor inh -5.4% and HP1b chromo inh 24.7%.
For O=C1C=CC(=O)N1 the results were BAZ2B inh 11.3%, L3MBTL1 inh -1.2%, G9a inh 2µM*, JMJD2A Tudor inh -35.2% and HP1b chromo inh inconclusive.
`COc1cc(Nc2nc3ccc(Cl)cc3nc2-n2nc(C)cc2C)cc(OC)c1` gave BAZ2B inh 35.1%, G9a inh 40.4%[59 µM], JMJD2A Tudor inh 48.3% and HP1b chromo inh 27.8%.
